# Results published in article PMC12864922, “TDP-43 directly inhibits mRNA accumulation in neurites through modulation of mRNA stability”.
# Over roughly 9,900 sequences, “r (bound/input frequency ratio)” has its median near 0.7; the highest 2% begin near 6.5. The sample holds the highest values, similar sequences and a random draw of the others, so the mix is not that of the screen.
# B1: ENSMUSG00000042529.290|Kcnj12 (ssRNA)
# RNA: GGGAGUUCUACAGUCCGACGAUCGCUUCGAUAUCCGCAUGCUAGGCACCUGUCAUUCUUUCUGAGUAGGUGGGCCUGUAUCCAGAGCAGGGUCUAGGGGCUCCUGCUCCCGGCUCAUCUCAGUGGCCUGAAGCAUUCAAAACUCUAGCCAGCCCCAUCCUCCUCCCUGCCAGAAUGGUCCAGUCCCUGGGCCCUGCUGGAGAGCAGCUCAAACUGCCUUUCAUCUCUGCCAAAGGCAGGCAGAUGCUGUAUUUUCAAAUUCUCCUGCCCUCUUUUCCCCUUUUUCCCUGUAUUUAUUUAUUGCCUCUUGCGGUCGCACUAGUGUGGAAUUCUCGGGUGUCAAGG
# B2: ENSMUSG00000042529.422|Kcnj12 (ssRNA)
# RNA: GGGAGUUCUACAGUCCGACGAUCGCUUCGAUAUCCGCAUGCUAACAUGUGUGAGGGUGUGGAGGUCCCAGGGUGUGUGUAUGUGAAUGUCAGUGGCUUGGGUGCUGUGUGGAGAGAGAGAGAGAGAGAGAGAGAGAGAGAGAGAGAGAGAGAGAGAGAGAGCUGCACAGGAUGAAGCAGCUGCCCUGAGCCCAUCUGGUGCUGUGCACCUGGUCCUUGUCCAGCCGAGGGCCUGGGGGCAGAAGAACACACCAUAGGGAGGCCCUUGUAUGGGUGUCUGCCCUAUGUGAGGUCAUAGAAUGUUCUCUUGCGGUCGCACUAGUGUGGAAUUCUCGGGUGUCAAGG
# B3: ENSMUSG00000042529.420|Kcnj12 (ssRNA)
# RNA: GGGAGUUCUACAGUCCGACGAUCGCUUCGAUAUCCGCAUGCUAGUGUGUGUGUGAACAUGUGUGAGGGUGUGGAGGUCCCAGGGUGUGUGUAUGUGAAUGUCAGUGGCUUGGGUGCUGUGUGGAGAGAGAGAGAGAGAGAGAGAGAGAGAGAGAGAGAGAGAGAGAGAGAGAGCUGCACAGGAUGAAGCAGCUGCCCUGAGCCCAUCUGGUGCUGUGCACCUGGUCCUUGUCCAGCCGAGGGCCUGGGGGCAGAAGAACACACCAUAGGGAGGCCCUUGUAUGGGUGUCUGCCCUAUGUGAGGCUCUUGCGGUCGCACUAGUGUGGAAUUCUCGGGUGUCAAGG
# B4: ENSMUSG00000042529.418|Kcnj12 (ssRNA)
# RNA: GGGAGUUCUACAGUCCGACGAUCGCUUCGAUAUCCGCAUGCUAGUGUGUGUGUGUGUGUGUGUGUGAACAUGUGUGAGGGUGUGGAGGUCCCAGGGUGUGUGUAUGUGAAUGUCAGUGGCUUGGGUGCUGUGUGGAGAGAGAGAGAGAGAGAGAGAGAGAGAGAGAGAGAGAGAGAGAGAGAGAGCUGCACAGGAUGAAGCAGCUGCCCUGAGCCCAUCUGGUGCUGUGCACCUGGUCCUUGUCCAGCCGAGGGCCUGGGGGCAGAAGAACACACCAUAGGGAGGCCCUUGUAUGGGUGUCUGCUCUUGCGGUCGCACUAGUGUGGAAUUCUCGGGUGUCAAGG
# B5: ENSMUSG00000042529.421|Kcnj12 (ssRNA)
# RNA: GGGAGUUCUACAGUCCGACGAUCGCUUCGAUAUCCGCAUGCUAGUGUGAACAUGUGUGAGGGUGUGGAGGUCCCAGGGUGUGUGUAUGUGAAUGUCAGUGGCUUGGGUGCUGUGUGGAGAGAGAGAGAGAGAGAGAGAGAGAGAGAGAGAGAGAGAGAGAGAGAGAGCUGCACAGGAUGAAGCAGCUGCCCUGAGCCCAUCUGGUGCUGUGCACCUGGUCCUUGUCCAGCCGAGGGCCUGGGGGCAGAAGAACACACCAUAGGGAGGCCCUUGUAUGGGUGUCUGCCCUAUGUGAGGUCAUAGCUCUUGCGGUCGCACUAGUGUGGAAUUCUCGGGUGUCAAGG
# B6: ENSMUSG00000042529.417|Kcnj12 (ssRNA)
# RNA: GGGAGUUCUACAGUCCGACGAUCGCUUCGAUAUCCGCAUGCUAGUGUGUGUGUGUGUGUGUGUGUGUGUGUGAACAUGUGUGAGGGUGUGGAGGUCCCAGGGUGUGUGUAUGUGAAUGUCAGUGGCUUGGGUGCUGUGUGGAGAGAGAGAGAGAGAGAGAGAGAGAGAGAGAGAGAGAGAGAGAGAGAGAGCUGCACAGGAUGAAGCAGCUGCCCUGAGCCCAUCUGGUGCUGUGCACCUGGUCCUUGUCCAGCCGAGGGCCUGGGGGCAGAAGAACACACCAUAGGGAGGCCCUUGUAUGGGCUCUUGCGGUCGCACUAGUGUGGAAUUCUCGGGUGUCAAGG
# B7: ENSMUSG00000042529.419|Kcnj12 (ssRNA)
# RNA: GGGAGUUCUACAGUCCGACGAUCGCUUCGAUAUCCGCAUGCUAGUGUGUGUGUGUGUGUGAACAUGUGUGAGGGUGUGGAGGUCCCAGGGUGUGUGUAUGUGAAUGUCAGUGGCUUGGGUGCUGUGUGGAGAGAGAGAGAGAGAGAGAGAGAGAGAGAGAGAGAGAGAGAGAGAGAGAGCUGCACAGGAUGAAGCAGCUGCCCUGAGCCCAUCUGGUGCUGUGCACCUGGUCCUUGUCCAGCCGAGGGCCUGGGGGCAGAAGAACACACCAUAGGGAGGCCCUUGUAUGGGUGUCUGCCCUAUCUCUUGCGGUCGCACUAGUGUGGAAUUCUCGGGUGUCAAGG
# B8: ENSMUSG00000042529.423|Kcnj12 (ssRNA)
# RNA: GGGAGUUCUACAGUCCGACGAUCGCUUCGAUAUCCGCAUGCUAGUGAGGGUGUGGAGGUCCCAGGGUGUGUGUAUGUGAAUGUCAGUGGCUUGGGUGCUGUGUGGAGAGAGAGAGAGAGAGAGAGAGAGAGAGAGAGAGAGAGAGAGAGAGAGAGCUGCACAGGAUGAAGCAGCUGCCCUGAGCCCAUCUGGUGCUGUGCACCUGGUCCUUGUCCAGCCGAGGGCCUGGGGGCAGAAGAACACACCAUAGGGAGGCCCUUGUAUGGGUGUCUGCCCUAUGUGAGGUCAUAGAAUGUUAAAUCUCUCUUGCGGUCGCACUAGUGUGGAAUUCUCGGGUGUCAAGG
# B9: ENSMUSG00000042529.416|Kcnj12 (ssRNA)
# RNA: GGGAGUUCUACAGUCCGACGAUCGCUUCGAUAUCCGCAUGCUAGUGUGUGUGUGUGUGUGUGUGUGUGUGUGUGUGUGAACAUGUGUGAGGGUGUGGAGGUCCCAGGGUGUGUGUAUGUGAAUGUCAGUGGCUUGGGUGCUGUGUGGAGAGAGAGAGAGAGAGAGAGAGAGAGAGAGAGAGAGAGAGAGAGAGAGAGCUGCACAGGAUGAAGCAGCUGCCCUGAGCCCAUCUGGUGCUGUGCACCUGGUCCUUGUCCAGCCGAGGGCCUGGGGGCAGAAGAACACACCAUAGGGAGGCCCUUGCUCUUGCGGUCGCACUAGUGUGGAAUUCUCGGGUGUCAAGG
# B10: ENSMUSG00000042529.424|Kcnj12 (ssRNA)
# RNA: GGGAGUUCUACAGUCCGACGAUCGCUUCGAUAUCCGCAUGCUAGUGUGGAGGUCCCAGGGUGUGUGUAUGUGAAUGUCAGUGGCUUGGGUGCUGUGUGGAGAGAGAGAGAGAGAGAGAGAGAGAGAGAGAGAGAGAGAGAGAGAGAGAGCUGCACAGGAUGAAGCAGCUGCCCUGAGCCCAUCUGGUGCUGUGCACCUGGUCCUUGUCCAGCCGAGGGCCUGGGGGCAGAAGAACACACCAUAGGGAGGCCCUUGUAUGGGUGUCUGCCCUAUGUGAGGUCAUAGAAUGUUAAAUCUAUUUUACUCUUGCGGUCGCACUAGUGUGGAAUUCUCGGGUGUCAAGG
# Target: TDP-43 (Homo sapiens, UniProt Q13148 1-414)
# Sequence (Q13148 whole entry): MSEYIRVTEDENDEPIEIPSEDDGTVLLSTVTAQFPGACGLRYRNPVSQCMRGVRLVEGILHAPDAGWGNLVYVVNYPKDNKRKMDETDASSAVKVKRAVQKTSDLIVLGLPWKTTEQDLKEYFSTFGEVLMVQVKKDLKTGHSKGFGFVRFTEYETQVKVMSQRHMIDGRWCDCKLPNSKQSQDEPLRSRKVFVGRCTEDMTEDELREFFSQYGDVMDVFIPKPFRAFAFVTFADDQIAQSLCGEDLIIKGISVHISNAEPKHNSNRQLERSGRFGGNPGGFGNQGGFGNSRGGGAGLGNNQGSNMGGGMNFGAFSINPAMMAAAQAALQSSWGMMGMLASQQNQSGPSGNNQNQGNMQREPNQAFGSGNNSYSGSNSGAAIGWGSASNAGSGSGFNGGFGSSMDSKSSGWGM
# Experiment: RNA Bind-n-Seq with designed 260-mer pool; 25 mM Tris-HCl, 150 mM KCl, 3 mM MgCl2, BSA (printed 500 mg/mL), 20 units/mL SUPERase IN; pH not stated; 500 nM RNA pool, 1 h, 4 C; TDP-43 5, 50, 500 nM; high values mean tight binding
# Details: protein: recombinant; tags: SBP (GST cleaved off with PreScission; pGEX-GST-SBP)
# Outline: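 For each oligo, R gives binding as its mapped-read-normalized abundance after pulldown divided by its abundance in input. Bead-captured SBP-tagged TDP-43 (5, 50 or 500 nM) was incubated with 500 nM of an in vitro-transcribed 260-nt 3′ UTR oligo pool for 1 h at 4 °C in 25 mM Tris-HCl, 150 mM KCl, 3 mM MgCl2, BSA and SUPERase IN on streptavidin beads. Washed, biotin-eluted RNA was reverse transcribed, PCR-amplified and sequenced.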
row,Binder,binding signal
1,B1,1.04 R (bound/input frequency ratio)
2,B2,6.32 R (bound/input frequency ratio)
3,B3,6.59 R (bound/input frequency ratio)
4,B4,6.38 R (bound/input frequency ratio)
5,B5,6.04 R (bound/input frequency ratio)
6,B6,5.22 R (bound/input frequency ratio)
7,B7,6.65 R (bound/input frequency ratio)
8,B8,7.6 R (bound/input frequency ratio)
9,B9,6.11 R (bound/input frequency ratio)
10,B10,5.67 R (bound/input frequency ratio)
